According to PubChem BioAssay AID504523 (Broad Institute, 2011):
Where “and” joins values, the source holds several entries; their conditions need not be identical. Equal values may be shown once. In all, about 340,000 compounds went through this assay and about 490 (0.14%) were called active. Rule as the data show it: active = inhibition above about 12%; inconclusive = no clear call, values can overlap the other calls; inactive = below about 7.3%. Shown is part of a subset that was picked to be rich in actives. Some structures have more than one record in an assay (separate samples or runs), and their calls can disagree.

biological target: Kelch-like ECH-associated protein 1 (Homo sapiens) (UniProt Q14145); assay: Keap1-Nrf2 protein-protein interaction inhibitors, primary screen, biochemical, fluorescence polarization, single point (AID 504523); conditions: Keap1 Kelch-Nrf2 peptide fluorescence polarization, 1536-well; at 9.4 µM; stronger effect = higher value;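 also: human Keap1 Kelch domain with fluorescein labeled Nrf2 9mer peptide probe; 0% = neutral control wells and 100% = peptide positive control; higher means more block of Keap1 binding to Nrf2 peptide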
Sequence (Q14145 whole entry, looked up, the tested form may be a part): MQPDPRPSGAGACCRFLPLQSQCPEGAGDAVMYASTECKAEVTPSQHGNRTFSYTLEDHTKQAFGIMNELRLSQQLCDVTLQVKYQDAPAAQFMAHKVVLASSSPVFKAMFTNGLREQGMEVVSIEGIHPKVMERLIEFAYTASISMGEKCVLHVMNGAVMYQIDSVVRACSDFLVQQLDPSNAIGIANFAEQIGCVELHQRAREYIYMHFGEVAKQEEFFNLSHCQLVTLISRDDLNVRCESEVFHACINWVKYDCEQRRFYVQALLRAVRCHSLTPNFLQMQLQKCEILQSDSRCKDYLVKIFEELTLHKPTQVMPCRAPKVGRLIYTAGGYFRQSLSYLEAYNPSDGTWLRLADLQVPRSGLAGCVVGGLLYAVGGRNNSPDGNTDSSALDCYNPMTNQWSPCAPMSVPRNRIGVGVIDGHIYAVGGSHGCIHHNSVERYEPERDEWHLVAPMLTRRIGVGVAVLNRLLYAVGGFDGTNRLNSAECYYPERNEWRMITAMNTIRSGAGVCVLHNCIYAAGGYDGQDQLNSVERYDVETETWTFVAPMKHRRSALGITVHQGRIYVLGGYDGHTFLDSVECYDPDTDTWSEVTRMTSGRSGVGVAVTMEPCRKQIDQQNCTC

inhibition, 44.6% (active) and -1.69% (inactive):
CN(CCOc1ccc(CC2SC(=O)NC2=O)cc1)c1ccccn1 (centres undefined)

inhibition, inactive:
COC(=O)c1ccc(NC(=S)Nc2cccc(C)n2)cc1 1.2%, CCCc1nnc(NC(=O)CCC(=O)NC2CC2)s1 -3.82%, O=C(Nc1cccc2c1N(C(=O)c1ccco1)CCC2)c1ccco1 0.867%, O=C1[C@H]2[C@@H](c3ccc(F)cc3)N3C(=O)N(c4ccc(C(F)(F)F)cc4)C(=O)[C@@]3(Cc3ccccc3)[C@H]2C(=O)N1C1CCCCC1 -3.09%, CC(=O)c1cc(C#N)c(SCC(=O)Nc2nccs2)nc1C -4.52%, Cc1ccnc(NC(=O)C2CCN(S(=O)(=O)c3c(C)c(C)cc(C)c3C)CC2)c1 -1.09%, Cc1cccc(NS(=O)(=O)c2ccc(C)c(C(N)=O)c2)c1 -6.17%, COc1ccccc1NC(=O)CCN1CCN(c2ccc(Cl)cc2)CC1 2.69%, CC(=O)Oc1ccc(C(C)=O)c2c1OCCO2 -3%, Cc1ccc(F)cc1NC(=O)N1CCCN(c2ccc(C(F)(F)F)cn2)CC1 -5.94%, O=S(=O)(c1ccc(Br)cc1)c1nc(-c2ccccc2)oc1N1CCOCC1 -9.08%, CC(C)(C)OC(=O)C[C@@H]1C/C=C\C[C@@H](CC(=O)N[C@@H](CO)Cc2ccccc2)C(=O)N2CCC[C@H]2COC1=O 5.12%, CC(C)(C)Nc1nc(-c2ccccn2)nc2ccccc12 -3.56%, CCN(CC)Cc1c(C(=O)N/N=C/c2cccc(OCc3ccc(F)cc3)c2)nnn1-c1nonc1N 2.94%, Nc1c(C(=O)O)cnn1-c1ccccc1 1.79%, Oc1cccc(CCc2ccccn2)c1 1.31%, CC(Sc1nnc(C2CC2)n1C1CC1)C(=O)Nc1ccc(C(N)=O)cc1 (centres undefined) -1.4%, CCCCC(=O)Nc1ccc(C(=O)NCCCn2ccnc2)cc1 -4.02%, Cc1onc(-c2ccc(Cl)cc2)c1-c1ccnn1S(=O)(=O)c1ccc(Cl)cc1 -1.71%, C=C(C)C1CC=C(C)/C(=N\NC(=O)CNc2ccccc2OC)C1 (centres undefined) 0.164%, COC(=O)c1ccc(COC(=O)c2c(C)nn(Cc3ccccc3Cl)c2Cl)o1 5.7%

inhibition, active:
COc1ccc(C2c3ccc(O)cc3Oc3ncn(CCCO)c(=N)c32)cc1OC (centres undefined) 28.8%, Cc1cccc(NS(=O)(=O)c2ccc(C)c(C(=O)NCC(c3ccccc3)N(C)C)c2)c1 (centres undefined) 46.2%
